This passage reports AC50 and outcome results from PubChem BioAssay (EPA / NIEHS).

Several values for one entry are separate records, joined by “and”; a condition that tells them apart may be missing. Equal entries are not always repeated. Records with an inconclusive call do not appear. A structure can be active in one record and inactive in another. Activity calls are given as the source filed them. How the source made its calls: active means hit-call score of the fitted dose curve at least 0.9, where 1 is the maximum; inconclusive means response in the unintended direction; inactive means score below 0.9.

For the assay, the target named is human Peripheral-type Benzodiazepine Receptor (PBR), TSPO (gene 706) (UniProt P30536). Put plainly: NVS_MP_hPBR: NovaScreen (NVS) Membrane Protein Assay for human Peripheral-type Benzodiazepine Receptor (PBR) (AID 2283331).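 Further: hits reduce radioligand binding relative to DMSO baseline.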 In short, it runs like this: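 Using human colon-derived membranes, this one-endpoint binding test reads radioligand loss by scintillation after 1 h. Screening started at 25 uM in duplicate, with positive and negative controls on every plate, and actives moved to dose series.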
Sequence of human Peripheral-type Benzodiazepine Receptor (PBR), TSPO (gene 706) (P30536 whole entry, looked up): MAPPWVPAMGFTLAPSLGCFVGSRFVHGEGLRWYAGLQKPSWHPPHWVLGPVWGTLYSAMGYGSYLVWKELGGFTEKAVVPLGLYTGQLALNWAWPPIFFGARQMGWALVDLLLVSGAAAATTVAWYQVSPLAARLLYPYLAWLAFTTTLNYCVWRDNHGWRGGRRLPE
With `Cc1oc2c(NC(=O)c3c(Cl)cccc3Cl)cccc2c1C(C)(C)O`, the AC50 (commonly the midpoint of the concentration-response curve, whichever way the signal moves) was 1.26 µM (active).

As for `CC(C)(O)c1ccc(CNC(=O)c2cccnc2Oc2ccc3nonc3c2)cc1`, the AC50 is 2.34 µM (active).

With `COc1cc(C(=O)NC2CCN(C)CC2)ccc1Nc1ncc2c(n1)N(C1CCCC1)CC(F)(F)C(=O)N2C`, the result was inactive.

Consider `NC(=O)c1nc(-c2cccc(-c3cc(F)ccc3OCC(F)(F)C(F)(F)F)c2)n[nH]1`, for which the compound was called inactive.

Regarding `Cc1ccc2oc(CN(Cc3ccccc3)C(=O)Nc3c(F)cc(F)cc3F)c(-c3ccc(Cl)cc3)c2c1`, the AC50 was 2.6 µM (active).

Consider `CCN(CC)C(=O)c1cc(S(=O)(=O)Cc2ccccc2)c(N2CCC(c3ccccc3)CC2)cc1N(CC)CCN(C)C`, for which the AC50 was 3.31 µM (active).

For `NCc1cccc(C2CCN(C(=O)c3ccc(C#Cc4ccccc4F)o3)CC2)c1`, the AC50 is 2.7 µM (active).

For `OC12N=C(c3ccccc3)SC1Cc1cc(Cl)ccc12` (stereo unspecified), the call was inactive.

In the case of `CC[C@H](NC(=O)c1cc(F)ccc1NS(=O)(=O)c1cccc2cccnc12)c1ccccc1`, the AC50 is 0.246 µM (active).

Consider `CC[C@@H]1C[C@H](N(Cc2cc(C(F)(F)F)cc(C(F)(F)F)c2)C(C)=O)c2cc(C(F)(F)F)ccc2N1C(=O)OC(C)C`, for which the compound was called inactive.

With `Cc1c2ccccc2c(C)c2c1ccc1ccccc12`, the AC50 was 14.6 µM (active).

With `CC/C(=C(/CC)c1ccc(O)cc1)c1ccc(O)cc1`, the AC50 is 202 nM (active) and 13.5 µM (active); the outcome was inactive.

Consider `CN(C)c1ccc(C(=C2C=CC(=[N+](C)C)C=C2)c2ccc(N(C)C)cc2)cc1`, for which the AC50 is 1.4 µM (active).

`O=C(O)Cn1c(=O)n(Cc2ccc(Br)cc2F)c(=O)c2ccc(Cl)cc21`: the result was inactive.

On to `CCN(Cc1cccnc1)C(=O)c1cccc(Cl)c1[C@]1(C)C(=O)N(Cc2ccc(OC)cc2OC)c2ccc(Cl)cc21`, for which the AC50 was 1.07 µM (active).

For the compound `CCCCOC(=O)c1ccc(O)cc1`, the AC50 is 19.6 µM (active) and 25 µM (active).

Consider `Oc1ccc2ccccc2c1`, for which the result was inactive.

`O=c1c(-c2ccc(O)cc2)coc2cc(O)cc(O)c12`: the AC50 was 8.19 µM (active).

As to `CCCCOC(=O)CC(CC(=O)OCCCC)(OC(C)=O)C(=O)OCCCC`, the compound was called inactive.

With `CCCCCCCCOC(=O)c1cc(O)c(O)c(O)c1`, the AC50 is 0.439 µM (active).
